From PubChem
D2 ag-1 = HTS Assay for Allosteric Agonists of the Human D2 Dopamine Receptor: Primary Screen for Agonists | D(2) dopamine receptor (Homo sapiens), P14416 | HEK293 T-REx D2 cells, calcium flux agonist mode | activation, % at 2 µM | 340,000 compounds, 0.53% hits;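 active = activation over 3 SD above normal in the single-dose calcium agonist read, cut at about 30% in these data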
Target sequence (P14416 whole entry, looked up): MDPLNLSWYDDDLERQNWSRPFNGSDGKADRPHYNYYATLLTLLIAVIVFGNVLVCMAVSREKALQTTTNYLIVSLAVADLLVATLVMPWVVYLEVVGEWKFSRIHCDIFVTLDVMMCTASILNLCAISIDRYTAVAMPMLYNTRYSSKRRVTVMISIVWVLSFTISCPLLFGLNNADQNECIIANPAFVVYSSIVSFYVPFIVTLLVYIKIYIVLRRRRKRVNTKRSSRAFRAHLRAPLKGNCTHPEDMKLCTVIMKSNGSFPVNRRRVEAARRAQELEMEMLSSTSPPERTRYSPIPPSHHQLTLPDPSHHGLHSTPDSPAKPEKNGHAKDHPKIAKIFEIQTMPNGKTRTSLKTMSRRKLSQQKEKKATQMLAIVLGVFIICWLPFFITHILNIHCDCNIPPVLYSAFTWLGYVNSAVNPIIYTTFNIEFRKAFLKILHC
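Agonism is scored from calcium flux in a force-coupled, inducible HEK293 cell line expressing D2, read kinetically for 180 s after compound addition against dopamine controls.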
D2 PAM-1 = Beta-Arrestin HTS for Positive Allosteric Modulators of the Human D2 Dopamine Receptor: Potentiators. DiscoveRx D2 beta-arrestin cells, luminescence, 90 min; 100% = 57 uM dopamine signal. potentiation, % (concentration not given with the values). 360,000 compounds, 0.23% hits; in the data active = potentiation above about 50%
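PathHunter D2 cells, attached overnight at 37 deg C, received compound in DMSO plus dopamine at EC20 (50 nM final) for 90 min at 37 deg C. Beta-arrestin recruitment was read as luminescence after 1 h with detection reagent at ambient temperature.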
D2 ag-2 = Beta-Arrestin HTS for Positive Allosteric Modulators of the Human D2 Dopamine Receptor: Agonists; DiscoveRx PathHunter D2 beta-arrestin, luminescence, 90 min; 100% = 57 uM dopamine signal; 360,000 compounds, 0.084% hits; AID 624465, 2012; D(2) dopamine receptor (Homo sapiens), P14416; activation, % (concentration not given with the values); in the data active = activation above about 40%
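DiscoveRx PathHunter D2 beta-arrestin cells (2,100/well) attached overnight, then compound-stimulated 90 min at 37 C in HBSS/10 mM HEPES/0.1% Tween-20 buffer; beta-galactosidase complementation read by luminescence after 1 h at ambient temperature. Dopamine 57 uM final (EC100) as control.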
D2 PAM-2 = HTS Assay for Positive Allosteric Modulators of the Human D2 Dopamine Receptor: Primary Screen for Potentiators; D(2) dopamine receptor (Homo sapiens), P14416; HEK293 T-REx D2, calcium flux, EC20 dopamine potentiation; potentiation, % at 10 µM; 340,000 compounds, 0.34% hits; AID 485347, 2010;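 active = potentiation over 3 SD above the plate norm, cut at about 30% in these data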
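Cells plated with tetracycline inducer and held overnight at 30 C; calcium dye loaded 30–90 min at room temperature; baseline taken, compound added and read 180 s; EC20 dopamine then added and read 180 s.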
D2 antagonist = HTS Assay for Allosteric Antagonists of the Human D2 Dopamine Receptor: Primary Screen for Antagonists; D(2) dopamine receptor (Homo sapiens), P14416; HEK293 TREx D2 cells, calcium flux, dopamine EC80; inhibition, % at 10 µM; 340,000 compounds, 2% hits; in the data active = inhibition above about 30%; inactive = below that, where a call was filed
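Overnight-induced (tetracycline, 30 C) HEK293 T-REx cells carrying force-coupled D2 receive a no-wash calcium dye, then compound, then EC80 dopamine at 180 s; signals are read kinetically throughout.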
Each line names hits and unclear results; the compound was inactive in the other large screens. Only some compounds are listed: those with a hit (about 2.4% of all), similar ones and a draw of the others.

O=C1CCC(C(=O)N2CCN(c3ccc(F)cc3)CC2)CN1CC1CCCCC1 (stereo unspecified)	none
CCCOc1ccc(C(=O)NNC(=S)NC(C)=O)cc1	none (no result: D2 ag-1, D2 antagonist)
O=C(CN1CCOCC1)Nc1scc2c1c(=O)oc1ccccc12	D2 antagonist 36
Cc1ccc(CCNC(=O)Cc2ccc(NC3=NC4CS(=O)(=O)CC4S3)cc2)cc1 (stereo unspecified)	D2 antagonist 38
CC(C)NC(=O)c1ccc(NC(=O)CC2SC(N3CCCC3)=NC2=O)cc1 (stereo unspecified)	none
Cc1nn(S(=O)(=O)c2cccc([N+](=O)[O-])c2)c(C)c1Br	D2 PAM-1 62
Cc1ccc(C)c(CN2C(=O)c3ccccc3S(=O)c3ccc(C(=O)NCc4ccco4)cc32)c1 (stereo unspecified)	none (no result: D2 PAM-1, D2 ag-2, D2 antagonist)
C=C(C)Cn1c2ccc(NC(=S)NCc3ccccc3F)cc2c(=O)n1C	D2 ag-2 102.7 (no result: D2 ag-1, D2 PAM-2, D2 antagonist)
COc1ccc(CC(=O)NNC(=O)c2cc(C)oc2C)cc1OC	D2 antagonist 32
O=C(C1CCN(CCCc2ccccc2)CC1)N(CCc1ccccc1)Cc1ccccc1	D2 antagonist 39
Cc1ccc(S(=O)(=O)N2CCN(Cc3ccccc3Cl)CC2)cc1	none (no result: D2 PAM-1, D2 ag-2, D2 antagonist)
O=C(CCc1nnc2n(Cc3ccc(F)cc3)c(=O)c3ccccc3n12)NCCN1CCOCC1	none
COc1cc(Nc2cc(C)nc3ncnn23)cc(OC)c1	none
Cc1sc2nc(CSC(C)C(=O)Nc3ccc(C#N)cc3)[nH]c(=O)c2c1C (stereo unspecified)	none
COc1ccc(/C=C/C(=O)Nc2ccccc2C(=O)O)cc1	D2 antagonist 34
Cc1ccc(NC(=O)CN2CCCCCC2)cc1Br	D2 antagonist 41.5
O=C(NCc1ccccc1)c1nc(-c2cccs2)no1	D2 antagonist 36
COc1cccc(OC)c1C(=O)NC(=O)Nc1c(C)cccc1C	D2 antagonist 32
COc1ccc(NC(=O)Cn2c(=O)n(-c3cccc(C)c3)c(=O)c3c2c2cc(C)ccc2n3C)cc1OC	none (no result: D2 PAM-1, D2 ag-2, D2 antagonist)
CCN(CC(=O)Nc1c(F)cccc1F)C(=O)Cc1csc(-c2ccccc2)n1	D2 antagonist 35
CCOc1nc(NCCO)nc(NCCC2=CCCCC2)n1	D2 PAM-2 49.1
COC(=O)C1=CN(CC2CCCO2)C=C(C(=O)OC)C1c1cccc(O)c1 (stereo unspecified)	none
Cc1ccc(-c2c3c(=O)n(C)c(=O)n(C)c3c3c(C(F)(F)F)nc4ccccc4n23)cc1	none (no result: D2 PAM-1, D2 ag-2, D2 antagonist)
COc1cc(/C=C2/CCC/C(=C\c3cc(O)c(OC)c(Cl)c3)C2=O)cc(Cl)c1O	D2 PAM-2 38
CCn1c(=O)c2cc(C(=O)N(CCCOC(C)C)Cc3ccco3)sc2c2ccccc21	none (no result: D2 PAM-1, D2 ag-2, D2 antagonist)
O=C(Nc1ccc(SC(F)F)cc1)c1cc(-c2ccc3c(c2)OCCO3)on1	none (no result: D2 PAM-1, D2 ag-2, D2 antagonist)
c1ccc(COc2cccc(CN3CCN(c4ccccn4)CC3)c2)cc1	D2 PAM-1 inconclusive, D2 ag-2 48
CCn1c(COc2ccccc2)nnc1SCC(=O)Nc1cc(OC)ccc1OC	none (no result: D2 ag-1, D2 PAM-2, D2 antagonist)
O=C(COC(=O)/C=C/c1ccc(S(=O)(=O)N2CCOCC2)cc1)NCc1ccc(Cl)cc1	D2 antagonist 46.5
O=C(Nc1ccccc1Cl)c1ccc(F)c(S(=O)(=O)NCc2ccc(Cl)c(Cl)c2)c1	none (no result: D2 PAM-1, D2 ag-2, D2 antagonist)
COc1ccc(N2C(=O)C(CC(=O)Nc3ccccc3)N(Cc3ccc4c(c3)OCO4)C2=O)cc1 (stereo unspecified)	D2 antagonist 43
O=C(Cc1nc2ccccc2[nH]1)c1ccc(Cl)cc1	D2 PAM-2 44.1
COc1ccc(SCCC(=O)NCc2ccncc2)cc1	D2 antagonist 32
Cc1ccc(NC(=O)CSc2nc3ccccc3c3nc(CCn4c(C)nc5ccccc54)nn23)cc1F	none (no result: D2 PAM-1, D2 ag-2, D2 antagonist)
